{"source": "the supplement of paper PMC8728848", "binders": {"B1": {"name": "NanI (Corynebacterium diphtheriae), C6JSW7 (protein)", "chain": "MTNTLESNPMTTTTGALTITFATTCDGPLAHIPHHLDLNIIHGRIQGTTAHRRIDAEDPDGLDDGLPHHLCLSVDTTGTHLFIDGYEAFSTTQTEWFDTSELTLNPHGDLTIIDHQILNHAPTPRQARNLAPAAEPLVWFAGSHLSTRDTQRISHLTHGSLRLLMKTRGTGQGGVAFQAHTINGDLTLEIIDGTLIFSVRCHDEDYVRITAPGRWDDGQIYDVVIVCGRGATDIYVDGQQLIHSPGAAFFNDLSGELSVHIGTAASGVRLFGEVQSGMIYPHVFNHHQVQRLATVEPIATQALFDCLLDGAQSYRIPSLITTDSGVIIAGADKRVSIANDAPNDIDFVLRRSVDGGRTWQPPRTILQLPDTACVTDSVLLQDHTTGRIFAFLDQFPAGIGQPNAAFGTGFDADGNRIGHFADGSTCTMPREVDQLEASFFSDPHTAPPGIVFQHPSCHLWMLTSDDDGLTWSTPRDLTPDVKEEWMRFCGTSPGNGIQLQRDTHAGRLLIPMYYTKGDQFFAAALYSDDHGDTWHRGESPDLEMYESTLVEASDGSVLLWARNQHPSGAVAHARSTDGGHSWSQVTFNPNVPEIFSQPNALRVTNPDGIIFANASQLLPFRGRGVLRMSTNDGASWQHNRVFNPRHYVYQCMTQLPDGSIGLLWEREMQGLFFSIIPMTWIMQGYAL"}}, "experiment_in_all_cases": "glycan array binding signal (z-score within array); higher = stronger binding", "details_in_all_cases": "glycan notation: IUPAC condensed, linker removed", "key": {"[1]": {"biological_target": "Fuc(a1-2)Gal(b1-3)GlcNAc(b1-3)[Fuc(a1-3)[Gal(b1-4)]GlcNAc(b1-6)]Gal(b1-4)Glc", "procedure,_shortened": "(§1)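 The binding signal is a Z-score computed within each array. Data were drawn from 3228 arrays in the Consortium for Functional Glycomics database, restricted to those with a known protein sequence. Scores were averaged over arrays of the same protein sequence at different concentrations or buffers, and over linkers, and negative values can be taken as non-binding.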"}, "[2]": {"biological_target": "Fuc(a1-2)Gal(b1-3)GlcNAc(b1-3)[Neu5Ac(a2-6)Gal(b1-4)GlcNAc(b1-6)]Gal(b1-4)Glc", "procedure,_shortened": "as §1"}, "[3]": {"biological_target": "Fuc(a1-2)Gal(b1-4)[Fuc(a1-3)]GlcNAc(b1-3)GalNAc", "procedure,_shortened": "as §1"}, "[4]": {"biological_target": "Fuc(a1-2)[Gal(a1-3)]Gal(b1-3)GlcNAc(b1-2)Man(a1-3)[Fuc(a1-2)[Gal(a1-3)]Gal(b1-3)GlcNAc(b1-2)Man(a1-6)]Man(b1-4)GlcNAc(b1-4)[Fuc(a1-6)]GlcNAc", "procedure,_shortened": "as §1"}, "[5]": {"biological_target": "Fuc(a1-2)[GalNAc(a1-3)]Gal(b1-4)[Fuc(a1-3)]GlcNAc(b1-3)GalNAc", "procedure,_shortened": "as §1"}, "[6]": {"biological_target": "Fuc(a1-2)[GalNAc(a1-4)]Gal(b1-4)GlcNAc", "procedure,_shortened": "as §1"}, "[7]": {"biological_target": "Fuc(a1-3)[Gal(b1-4)]GlcNAc(b1-2)Man(a1-3)[Fuc(a1-3)[Gal(b1-4)]GlcNAc(b1-2)Man(a1-6)]Man(b1-4)GlcNAc(b1-4)[Fuc(a1-6)]GlcNAc", "procedure,_shortened": "as §1"}, "[8]": {"biological_target": "Fuc(a1-3)[Gal(b1-4)]GlcNAc(b1-6)GalNAc", "procedure,_shortened": "as §1"}, "[9]": {"biological_target": "Gal(a1-3)Fuc(a1-2)Gal(b1-4)GlcNAc(b1-3)[Gal(a1-3)Fuc(a1-2)Gal(b1-4)GlcNAc(b1-6)]GalNAc", "procedure,_shortened": "as §1"}, "[10]": {"biological_target": "Gal(a1-3)Gal(b1-4)[Fuc(a1-3)]GlcNAc", "procedure,_shortened": "as §1"}, "Gal(a1-3)GalNAc": {"biological_target": "Gal(a1-3)GalNAc", "procedure,_shortened": "as §1"}, "[11]": {"biological_target": "Gal(b1-4)GlcNAc(b1-2)Man(a1-3)[Gal(b1-4)GlcNAc(b1-2)Man(a1-6)]Man(b1-4)GlcNAc(b1-4)[Fuc(a1-6)]GlcNAc", "procedure,_shortened": "as §1"}, "[12]": {"biological_target": "Gal(b1-4)GlcNAc(b1-2)[Gal(b1-4)GlcNAc(b1-6)]Man(a1-6)[Gal(b1-4)GlcNAc(b1-2)Man(a1-3)]Man(b1-4)GlcNAc(b1-4)GlcNAc", "procedure,_shortened": "as §1"}, "[13]": {"biological_target": "Gal(b1-4)GlcNAc(b1-3)Gal(b1-4)GlcNAc", "procedure,_shortened": "as §1"}, "Gal(b1-6)Gal": {"biological_target": "Gal(b1-6)Gal", "procedure,_shortened": "as §1"}, "[14]": {"biological_target": "Gal3S(b1-4)[Fuc(a1-3)]Glc6S", "procedure,_shortened": "as §1"}, "Gal4S(b1-4)GlcNAc": {"biological_target": "Gal4S(b1-4)GlcNAc", "procedure,_shortened": "as §1"}, "Gal6S(b1-4)Glc": {"biological_target": "Gal6S(b1-4)Glc", "procedure,_shortened": "as §1"}, "Gal6S(b1-4)GlcNAc": {"biological_target": "Gal6S(b1-4)GlcNAc", "procedure,_shortened": "as §1"}, "Glc(a1-4)Glc": {"biological_target": "Glc(a1-4)Glc", "procedure,_shortened": "as §1"}, "[15]": {"biological_target": "GlcNAc(a1-4)Gal(b1-3)GlcNAc", "procedure,_shortened": "as §1"}, "[16]": {"biological_target": "GlcNAc(a1-4)Gal(b1-4)GlcNAc(b1-3)Gal(b1-4)GlcNAc", "procedure,_shortened": "as §1"}, "[17]": {"biological_target": "GlcNAc(a1-4)Gal(b1-4)GlcNAc(b1-3)Gal(b1-4)[Fuc(a1-3)]GlcNAc(b1-3)Gal(b1-4)[Fuc(a1-3)]GlcNAc", "procedure,_shortened": "as §1"}, "[18]": {"biological_target": "GlcNAc(b1-3)[GlcNAc(b1-6)]GalNAc", "procedure,_shortened": "as §1"}, "Kdn(a2-3)Gal(b1-3)GlcNAc": {"biological_target": "Kdn(a2-3)Gal(b1-3)GlcNAc", "procedure,_shortened": "as §1"}, "[19]": {"biological_target": "Man(a1-2)Man(a1-3)[Man(a1-2)Man(a1-6)]Man(a1-6)[Man(a1-2)Man(a1-2)Man(a1-3)]Man", "procedure,_shortened": "as §1"}, "[20]": {"biological_target": "Man(a1-2)Man(a1-3)[Man(a1-2)Man(a1-6)]Man(a1-6)[Man(a1-2)Man(a1-2)Man(a1-3)]Man(b1-4)GlcNAc(b1-4)GlcNAc", "procedure,_shortened": "as §1"}, "[21]": {"biological_target": "Man(a1-2)Man(a1-6)[Man(a1-3)]Man(a1-6)[Man(a1-2)Man(a1-2)Man(a1-3)]Man(b1-4)GlcNAc(b1-4)GlcNAc", "procedure,_shortened": "as §1"}, "[22]": {"biological_target": "Neu5Ac(a2-3)Gal(b1-3)GlcNAc(b1-3)GalNAc", "procedure,_shortened": "as §1"}, "[23]": {"biological_target": "Neu5Ac(a2-3)Gal(b1-4)[Fuc(a1-3)]GlcNAc(b1-3)GalNAc", "procedure,_shortened": "as §1"}, "[24]": {"biological_target": "Neu5Ac(a2-3)Gal6S(b1-4)[Fuc(a1-3)]GlcNAc", "procedure,_shortened": "as §1"}, "[25]": {"biological_target": "Neu5Ac(a2-6)Gal(b1-4)GlcNAc(b1-2)Man(a1-3)[Neu5Ac(a2-6)Gal(b1-4)GlcNAc(b1-2)Man(a1-6)]Man(b1-4)GlcNAc(b1-4)GlcNAc", "procedure,_shortened": "as §1"}, "[26]": {"biological_target": "Neu5Ac(a2-6)Gal(b1-4)GlcNAc(b1-2)Man(a1-6)Man(b1-4)GlcNAc(b1-4)GlcNAc", "procedure,_shortened": "as §1"}, "[27]": {"biological_target": "Neu5Ac(a2-6)GlcNAc(b1-4)GlcNAc", "procedure,_shortened": "as §1"}, "[28]": {"biological_target": "Neu5Ac(a2-6)GlcNAc(b1-4)GlcNAc(b1-4)GlcNAc", "procedure,_shortened": "as §1"}, "[29]": {"biological_target": "Neu5Ac9Ac(a2-3)Gal(b1-4)GlcNAc", "procedure,_shortened": "as §1"}}, "note": "This is one part of a sample in which the strongest signals are shown more often than they occur.", "data": [{"binder": "B1", "values": [{"measurement": "glycan array binding signal (z-score)", "setting": "[1]", "result": 0.007}, {"measurement": "glycan array binding signal (z-score)", "setting": "[2]", "result": 0.292}, {"measurement": "glycan array binding signal (z-score)", "setting": "[3]", "result": 6.81}, {"measurement": "glycan array binding signal (z-score)", "setting": "[4]", "result": 0.442}, {"measurement": "glycan array binding signal (z-score)", "setting": "[5]", "result": 3.26}, {"measurement": "glycan array binding signal (z-score)", "setting": "[6]", "result": -0.77}, {"measurement": "glycan array binding signal (z-score)", "setting": "[7]", "result": 4.32}, {"measurement": "glycan array binding signal (z-score)", "setting": "[8]", "result": 3.36}, {"measurement": "glycan array binding signal (z-score)", "setting": "[9]", "result": 0.813}, {"measurement": "glycan array binding signal (z-score)", "setting": "[10]", "result": -1.04}, {"measurement": "glycan array binding signal (z-score)", "setting": "Gal(a1-3)GalNAc", "result": -0.16}, {"measurement": "glycan array binding signal (z-score)", "setting": "[11]", "result": 0.309}, {"measurement": "glycan array binding signal (z-score)", "setting": "[12]", "result": 8.52}, {"measurement": "glycan array binding signal (z-score)", "setting": "[13]", "result": -0.586}, {"measurement": "glycan array binding signal (z-score)", "setting": "Gal(b1-6)Gal", "result": 0.892}, {"measurement": "glycan array binding signal (z-score)", "setting": "[14]", "result": -0.197}, {"measurement": "glycan array binding signal (z-score)", "setting": "Gal4S(b1-4)GlcNAc", "result": -0.503}, {"measurement": "glycan array binding signal (z-score)", "setting": "Gal6S(b1-4)Glc", "result": -0.205}, {"measurement": "glycan array binding signal (z-score)", "setting": "Gal6S(b1-4)GlcNAc", "result": -0.815}, {"measurement": "glycan array binding signal (z-score)", "setting": "Glc(a1-4)Glc", "result": -0.173}, {"measurement": "glycan array binding signal (z-score)", "setting": "[15]", "result": -0.205}, {"measurement": "glycan array binding signal (z-score)", "setting": "[16]", "result": 4.05}, {"measurement": "glycan array binding signal (z-score)", "setting": "[17]", "result": 9.15}, {"measurement": "glycan array binding signal (z-score)", "setting": "[18]", "result": -0.477}, {"measurement": "glycan array binding signal (z-score)", "setting": "Kdn(a2-3)Gal(b1-3)GlcNAc", "result": 0.075}, {"measurement": "glycan array binding signal (z-score)", "setting": "[19]", "result": 0.157}, {"measurement": "glycan array binding signal (z-score)", "setting": "[20]", "result": -0.074}, {"measurement": "glycan array binding signal (z-score)", "setting": "[21]", "result": 1.28}, {"measurement": "glycan array binding signal (z-score)", "setting": "[22]", "result": -0.319}, {"measurement": "glycan array binding signal (z-score)", "setting": "[23]", "result": 3.03}, {"measurement": "glycan array binding signal (z-score)", "setting": "[24]", "result": -0.34}, {"measurement": "glycan array binding signal (z-score)", "setting": "[25]", "result": 0.411}, {"measurement": "glycan array binding signal (z-score)", "setting": "[26]", "result": -0.415}, {"measurement": "glycan array binding signal (z-score)", "setting": "[27]", "result": 0.019}, {"measurement": "glycan array binding signal (z-score)", "setting": "[28]", "result": -0.157}, {"measurement": "glycan array binding signal (z-score)", "setting": "[29]", "result": -0.533}]}]}
